# Where “and” joins values, the source holds several entries; their conditions need not be identical. Equal values may be shown once. Inconclusive results are not listed. Where a call stands in place of a potency, no number is given. Some structures have more than one record in an assay (separate samples or runs), and their calls can disagree. Calls of active or inactive are those of the source. Unless noted, calls come from the whole dose curve.
# Experiments:
# [1] = qHTS assay to identify small molecule antagonists of the sonic hedgehog signaling (Shh) pathway (AID 1259369); note: nearly all actives have a fitted effect of over 45% in size; note: potency is the fitted concentration of half-maximal effect
# Procedure, shortened: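 Stable Gli1-Luc reporter NIH/3T3 clone; quantitative HTS in stimulated mode with conditioned medium. Luminescence measured after 24hr compound treatment at 37 C.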
# [2] = qHTS assay to identify small molecule agonists of the androgen receptor (AR) signaling pathway in the presence of an antagonist - cell viability counter screen (AID 1259379; active = well fitted curve in the direction sought with a large enough effect in the repeat runs; an effect the other way counts as inactive or inconclusive; note: nearly all actives have a fitted effect of over 25% in size; note: potency is the fitted concentration of half-maximal effect;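 for activity change, negative = cytotoxicity: MDA-kb2 human breast cancer cells carrying an MMTV luciferase reporter; series mostly up to about 92 µM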)
# Procedure, shortened: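 Nilutamide-containing (3.0uM final) MDA-kb2 cultures, 3,000 cells/well, were treated with compounds across 15 concentrations. After 16 hr at 37C with no CO2, cell viability was determined by CellTiter-Fluor fluorescence in the luciferase assay wells.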
# [3] = qHTS assay to identify small molecule agonists of the estrogen receptor beta (ER-beta) signaling pathway - cell viability counter screen (AID 1259380; active = well fitted curve in the direction sought with a large enough effect in the repeat runs; an effect the other way counts as inactive or inconclusive; note: nearly all actives have a fitted effect of over 30% in size; note: potency is the fitted concentration of half-maximal effect)
# Procedure, shortened: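 Steps: plate ER-beta-UAS-bla HEK293T cells, rest 6 hr; add compounds in DMSO; incubate 16 hr at 37C, 5% CO2; add FRET substrate 2 hr; add CellTiter-Glo, wait 30 min at room temperature; read luminescence.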
# [4] = qHTS assay to identify small molecule antagonists of the estrogen receptor beta (ER-beta) signaling pathway - cell viability counter screen (AID 1259382; active = well fitted curve in the direction sought with a large enough effect in the repeat runs; an effect the other way counts as inactive or inconclusive; note: nearly all actives have a fitted effect of over 55% in size; note: potency is the fitted concentration of half-maximal effect; for activity change, negative = cytotoxicity: series mostly up to about 92 µM)
# Procedure, shortened: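 Viability is scored by CellTiter-Glo luminescence (30 min, room temperature) in ER-beta-UAS-bla HEK293T wells already read for reporter fluorescence. Compound exposure lasts 16 hr at 37C alongside 1nM 17-beta-estradiol in charcoal-stripped serum medium.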
# [5] = target: Estrogen receptor (Homo sapiens) (UniProt P03372); experiment: qHTS assay to identify small molecule agonists of the estrogen receptor alpha (ER-alpha) signaling pathway in the presence of an antagonist (AID 1259383); note: nearly all actives have a fitted effect of over 15% in size; note: potency is the fitted concentration of half-maximal effect; for activation: top concentration of the series differs between compounds
# Chain of Estrogen receptor (Homo sapiens) (P03372 whole entry, looked up): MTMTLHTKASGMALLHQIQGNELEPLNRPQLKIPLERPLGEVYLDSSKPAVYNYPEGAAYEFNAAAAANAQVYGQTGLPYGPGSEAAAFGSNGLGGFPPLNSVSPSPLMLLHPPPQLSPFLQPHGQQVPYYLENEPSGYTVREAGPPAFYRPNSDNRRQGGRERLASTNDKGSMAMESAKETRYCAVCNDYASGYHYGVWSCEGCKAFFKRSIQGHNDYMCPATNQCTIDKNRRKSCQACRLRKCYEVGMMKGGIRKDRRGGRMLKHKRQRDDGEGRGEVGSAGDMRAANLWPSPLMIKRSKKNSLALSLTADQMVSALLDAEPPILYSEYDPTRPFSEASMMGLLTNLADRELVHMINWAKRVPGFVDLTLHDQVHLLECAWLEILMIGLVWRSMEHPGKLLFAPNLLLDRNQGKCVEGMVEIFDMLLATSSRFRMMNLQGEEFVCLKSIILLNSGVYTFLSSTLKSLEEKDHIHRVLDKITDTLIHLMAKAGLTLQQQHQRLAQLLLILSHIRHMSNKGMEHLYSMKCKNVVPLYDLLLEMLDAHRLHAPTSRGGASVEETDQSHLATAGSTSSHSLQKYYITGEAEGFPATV
# Procedure, shortened: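 Readout was ERE-driven luciferase luminescence in VM7Luc4E2 cells, which express full-length ER-alpha endogenously. Compounds were tested at 15 concentrations for 22hr alongside 10.0nM ICI-182,780 (final concentration).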
# [6] = qHTS assay to identify small molecule agonists or antagonists of the thyroid stimulating hormone receptor (TSHR) signaling pathway - wild type cell line counter screen (AID 1259384)
# Procedure, shortened: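 Wild-type Hek293 cells, 800/well, 18 h at 37C, then compound with Ro20-1724 for 30 min RT. cAMP by HTRF (cAMP-d2/anti-cAMP cryptate), 1 h RT, fluorescence read. 15 concentrations, triplicates.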
# [7] = target: Thyrotropin receptor (Homo sapiens) (UniProt P16473); experiment: qHTS assay to identify small molecule antagonists of the thyroid stimulating hormone receptor (TSHR) signaling pathway (AID 1259385); note: nearly all actives have a fitted effect of over 20% in size; note: potency is the fitted concentration of half-maximal effect
# Chain of Thyrotropin receptor (Homo sapiens) (P16473 whole entry, looked up): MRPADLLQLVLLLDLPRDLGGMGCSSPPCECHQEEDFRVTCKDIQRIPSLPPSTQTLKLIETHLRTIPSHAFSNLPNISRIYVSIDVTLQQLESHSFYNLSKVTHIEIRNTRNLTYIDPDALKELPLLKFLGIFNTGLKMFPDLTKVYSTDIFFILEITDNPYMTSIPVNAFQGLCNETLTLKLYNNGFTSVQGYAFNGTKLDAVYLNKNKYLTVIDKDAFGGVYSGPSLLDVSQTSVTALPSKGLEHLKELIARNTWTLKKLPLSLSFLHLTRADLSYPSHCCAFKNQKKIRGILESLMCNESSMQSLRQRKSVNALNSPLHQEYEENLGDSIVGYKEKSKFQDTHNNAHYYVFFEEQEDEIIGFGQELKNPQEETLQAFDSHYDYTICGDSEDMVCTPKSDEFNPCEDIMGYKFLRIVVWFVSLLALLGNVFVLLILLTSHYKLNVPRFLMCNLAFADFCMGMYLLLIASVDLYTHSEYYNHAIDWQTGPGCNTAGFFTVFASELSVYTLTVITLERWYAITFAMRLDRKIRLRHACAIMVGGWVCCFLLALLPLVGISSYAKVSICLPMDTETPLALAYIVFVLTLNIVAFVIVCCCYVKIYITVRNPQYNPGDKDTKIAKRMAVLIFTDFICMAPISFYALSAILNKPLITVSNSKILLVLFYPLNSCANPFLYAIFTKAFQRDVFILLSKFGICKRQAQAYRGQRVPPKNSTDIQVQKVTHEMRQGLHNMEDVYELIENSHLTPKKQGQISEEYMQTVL
# Procedure, shortened: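 TSHR-HEK293 cells (800/well) plated 18 h, then compounds with Ro20-1724 and TSH at 1.5 ng/mL final, 30 min at room temperature. cAMP quantified by HTRF (cAMP-d2/anti-cAMP-cryptate, 1 h); 15 concentrations in triplicate.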
# [8] = target: Androgen receptor (Homo sapiens) (UniProt P10275); experiment: qHTS assay to identify small molecule agonists of the androgen receptor (AR) signaling pathway in the presence of an antagonist (AID 1259381); note: nearly all actives have a fitted effect of over 15% in size
# Chain of Androgen receptor (Homo sapiens) (P10275 whole entry, looked up): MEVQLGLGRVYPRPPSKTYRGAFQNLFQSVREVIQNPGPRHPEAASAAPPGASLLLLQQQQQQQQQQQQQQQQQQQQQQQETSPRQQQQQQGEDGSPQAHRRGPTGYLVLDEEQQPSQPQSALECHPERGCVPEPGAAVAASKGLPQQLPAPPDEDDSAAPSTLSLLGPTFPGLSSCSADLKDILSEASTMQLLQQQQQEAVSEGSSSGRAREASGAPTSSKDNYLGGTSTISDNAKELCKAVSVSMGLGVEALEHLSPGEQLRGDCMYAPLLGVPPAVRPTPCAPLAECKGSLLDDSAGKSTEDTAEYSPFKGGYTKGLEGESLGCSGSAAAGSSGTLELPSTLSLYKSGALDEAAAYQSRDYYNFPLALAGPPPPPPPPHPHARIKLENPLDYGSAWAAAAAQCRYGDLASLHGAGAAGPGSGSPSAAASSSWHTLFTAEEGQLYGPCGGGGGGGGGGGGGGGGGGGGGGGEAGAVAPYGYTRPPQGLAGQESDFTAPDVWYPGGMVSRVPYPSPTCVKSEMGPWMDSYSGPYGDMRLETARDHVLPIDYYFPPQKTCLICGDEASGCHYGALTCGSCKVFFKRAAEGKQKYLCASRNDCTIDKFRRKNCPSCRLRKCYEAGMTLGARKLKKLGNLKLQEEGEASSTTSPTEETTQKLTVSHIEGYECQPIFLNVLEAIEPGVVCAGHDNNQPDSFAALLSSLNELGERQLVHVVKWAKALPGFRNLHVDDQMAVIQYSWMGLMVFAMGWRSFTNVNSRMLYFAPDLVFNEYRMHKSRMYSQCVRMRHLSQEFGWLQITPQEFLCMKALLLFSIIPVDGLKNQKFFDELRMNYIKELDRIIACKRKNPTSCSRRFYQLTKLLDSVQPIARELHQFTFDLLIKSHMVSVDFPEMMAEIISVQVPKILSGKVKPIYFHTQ
# Procedure, shortened: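 Reporter-gene luminescence from MDA-kb2 cells exposed 16hr at 37C (0% CO2) to 15-point compound titrations with 3.0uM final nilutamide as AR antagonist.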
# [9] = target: Estrogen receptor beta (Homo sapiens) (UniProt Q92731); experiment: qHTS assay to identify small molecule agonists of the estrogen receptor beta (ER-beta) signaling pathway (AID 1259377; active = well fitted activation curve with a large enough effect in the signal ratio in the repeat runs, not every such curve was filed as active; the % refers to the signal ratio)
# Chain of Estrogen receptor beta (Homo sapiens) (Q92731 whole entry, looked up): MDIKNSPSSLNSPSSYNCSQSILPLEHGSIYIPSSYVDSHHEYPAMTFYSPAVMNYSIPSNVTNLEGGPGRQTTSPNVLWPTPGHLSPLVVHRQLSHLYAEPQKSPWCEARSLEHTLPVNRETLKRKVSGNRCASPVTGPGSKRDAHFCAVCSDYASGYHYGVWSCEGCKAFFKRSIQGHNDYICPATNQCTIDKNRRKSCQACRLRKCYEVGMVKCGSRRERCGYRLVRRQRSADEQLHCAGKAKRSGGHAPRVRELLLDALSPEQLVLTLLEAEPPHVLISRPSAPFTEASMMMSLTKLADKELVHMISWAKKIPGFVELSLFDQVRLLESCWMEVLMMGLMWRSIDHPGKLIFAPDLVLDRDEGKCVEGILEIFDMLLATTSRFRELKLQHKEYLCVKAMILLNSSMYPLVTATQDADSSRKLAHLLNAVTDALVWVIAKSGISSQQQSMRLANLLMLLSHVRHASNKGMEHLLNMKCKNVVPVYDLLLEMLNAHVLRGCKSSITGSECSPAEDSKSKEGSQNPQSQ
# Procedure, shortened: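 Read-out: beta-lactamase FRET fluorescence. Cell line: ER-beta-UAS-bla HEK293T in 2% charcoal-stripped FBS. Exposure: 16 hr at 37C. Substrate step: 2 h at room temperature.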
# [10] = target: Estrogen receptor beta (Homo sapiens) (UniProt Q92731); experiment: qHTS assay to identify small molecule antagonists of the estrogen receptor beta (ER-beta) signaling pathway (AID 1259378; active = well fitted inhibition curve with a large enough effect in the signal ratio in the repeat runs, not every such curve was filed as active; the % refers to the signal ratio)
# Procedure, shortened: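 ER-beta-UAS-bla HEK293T cells in 2% charcoal-stripped FBS medium treated with compound plus 1nM final 17-beta-estradiol for 16 hr at 37C. Beta-lactamase reporter read by FRET substrate fluorescence after 2 hours at room temperature.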
structure (smiles),measurement,setting,value
NC(N)=Nc1nc(CSCC/C(N)=N/S(N)(=O)=O)cs1,Potency,[1],inactive
same,Potency,[2],inactive
same,Potency,[3],inactive
same,Potency,[4],inactive
same,Potency,[5],inactive
NC(Cc1ccc(Cl)cc1)C(=O)O (configuration not stated),"activity change, negative = inhibition",[1],23.4% [at 0.349 µM] (inactive)
same,"activity change, negative = cytotoxicity",[2],4.35% [at 0.35 µM] (inactive)
same,"activity change, negative = cytotoxicity",[3],-2.17% [at 0.349 µM] (inactive)
same,"activity change, negative = cytotoxicity",[4],-0.284% [at 0.349 µM] (inactive)
same,cAMP activity change,[6],"-3.62% [at 0.349 µM, stronger effect = higher value] (inactive)"
same,"activity change, negative = inhibition",[7],0.481% [at 0.349 µM] (inactive)
CCC[C@H](N[C@@H](C)C(=O)N1[C@H](C(=O)O)C[C@@H]2CCCC[C@@H]21)C(=O)OCC,Potency,[1],inactive
same,Potency,[2],inactive
same,Potency,[3],inactive
same,Potency,[4],inactive
same,Potency,[5],inactive
same,Potency,[6],inactive
same,Potency,[7],inactive
CC[C@H]1CN2CCc3cc(OC)c(OC)cc3[C@@H]2C[C@@H]1C[C@H]1NCCc2cc(OC)c(OC)cc21,Potency,[1],8.7 nM (active) and 2.7 nM (active)
same,Potency,[2],194 nM (active)
same,Potency,[3],inactive
same,Potency,[4],inactive
COc1ccc(CCN2CCC(Nc3nc4ccccc4n3Cc3ccc(F)cc3)CC2)cc1,Potency,[1],625 nM (active) and 3.35 µM (active)
same,Potency,[2],17.6 µM (active) and 21.1 µM (active)
same,Potency,[3],9.9 µM (active) and 23.7 µM (active)
same,Potency,[4],9.9 µM (active) and 21.1 µM (active)
same,Potency,[6],inactive
same,Potency,[7],31.3 µM (active) and inactive
CNC1(C)C2CCC(C2)C1(C)C (configuration not stated),Potency,[1],inactive
same,Potency,[2],inactive
same,Potency,[3],inactive
same,Potency,[4],inactive
Nc1cc(S(=O)(=O)O)cc2cc(S(=O)(=O)O)cc(O)c12,Potency,[1],inactive
same,Potency,[2],inactive and 27.3 µM (active)
same,Potency,[3],inactive and 4.33 µM (active)
same,Potency,[4],inactive
CC1=CC(=O)c2ccccc2C1=O,Potency,[1],24.3 µM (active) and 16.8 µM (active)
same,Potency,[2],43300 nM (active)
same,Potency,[3],24.3 µM (active) and 26.6 µM (active)
same,Potency,[8],inactive
same,Potency,[4],24.3 µM (active)
same,Potency,[5],inactive
CCC(C)(Oc1ccc(C2(c3ccc(OC(C)(CC)C(=O)O)cc3)CCCCC2)cc1)C(=O)O (configuration not stated),Potency,[1],inactive
same,Potency,[2],inactive
same,Potency,[3],inactive
same,Potency,[8],inactive
same,Potency,[4],inactive
same,Potency,[5],inactive
same,Potency,[6],inactive
same,Potency,[7],inactive
CCN1CCCC1CNC(=O)c1cc(S(=O)(=O)CC)c(N)cc1OC (configuration not stated),Potency,[1],inactive
same,Potency,[2],inactive
same,Potency,[3],inactive
same,Potency,[4],inactive
same,Potency,[5],inactive
same,Potency,[6],inactive
same,Potency,[7],inactive
CCCCC/C=C/CC1CC(=O)OC1=O (configuration not stated),Potency,[1],inactive
same,Potency,[2],inactive
same,Potency,[3],inactive
same,Potency,[4],inactive
same,Potency,[5],inactive
same,Potency,[7],inactive
OCCOCCN1CCN(C(c2ccccc2)c2ccc(Cl)cc2)CC1 (configuration not stated),Potency,[1],7.59 µM (active) and inactive
same,Potency,[2],53.8 µM (active) and inactive
same,Potency,[3],30.2 µM (active)
same,Potency,[4],26.9 µM (active)
same,Potency,[6],inactive
same,Potency,[7],inactive
c1ccc2c(c1)-c1cccc3c1c-2cc1ccccc13,Potency,[1],inactive and 545 nM (active)
same,Potency,[2],inactive
same,Potency,[3],inactive
same,Potency,[4],inactive
same,Potency,[5],inactive
same,Potency,[7],inactive
Cc1c(O)cccc1C(=O)N[C@@H](CSc1ccccc1)[C@H](O)CN1C[C@H]2CCCC[C@H]2C[C@H]1C(=O)NC(C)(C)C,Potency,[1],8.41 µM (active) and 29.8 µM (active)
same,Potency,[2],53 µM (active) and 23.7 µM (active)
same,Potency,[3],23.7 µM (active) and 18.8 µM (active)
same,Potency,[8],inactive
same,Potency,[4],16.8 µM (active) and 23.7 µM (active)
same,Potency,[7],inactive
CCn1cc(C(=O)O)c(=O)c2cc(F)c(N3CCNC(C)C3)c(F)c21 (configuration not stated),Potency,[1],inactive
same,Potency,[2],inactive
same,Potency,[3],inactive
same,Potency,[4],inactive
same,Potency,[5],inactive
same,Potency,[7],inactive
CC(C)(c1ccccc1)c1ccc(Nc2ccc(C(C)(C)c3ccccc3)cc2)cc1,Potency,[1],inactive
same,Potency,[2],inactive
same,Potency,[3],inactive
same,Potency,[4],inactive
same,Potency,[5],inactive
same,Potency,[7],inactive
O=C(Oc1ccccc1)c1ccccc1O,Potency,[1],inactive and 54.5 µM (active)
same,Potency,[2],inactive
same,Potency,[3],inactive
same,Potency,[4],inactive
same,Potency,[5],inactive
same,Potency,[7],inactive
NCCO,Potency,[1],inactive and 15.4 µM (active)
same,Potency,[2],inactive
same,Potency,[3],inactive
same,Potency,[4],inactive
same,Potency,[5],inactive
same,Potency,[7],inactive
CCc1ccc(C(c2ccc(CC)cc2)C(Cl)Cl)cc1,Potency,[1],inactive
same,Potency,[2],inactive
same,Potency,[3],inactive
same,Potency,[8],inactive
same,Potency,[4],inactive
same,Potency,[5],inactive
same,Potency,[6],inactive
same,Potency,[7],inactive
CCCCCCCCCCCCCC[P+](CCCC)(CCCC)CCCC,Potency,[1],24.2 nM (active) and 61.1 nM (active)
same,Potency,[2],19.2 µM (active) and 15.4 µM (active)
same,Potency,[3],17.1 µM (active) and 27.3 µM (active)
same,Potency,[8],inactive
same,Potency,[4],19.2 µM (active) and 24.3 µM (active)
same,Potency,[5],inactive
same,Potency,[6],inactive
same,Potency,[7],54.2 µM (active) and 48.6 µM (active)
COc1cc(C(=S)N2CCOCC2)ccc1O,Potency,[1],inactive
same,Potency,[2],inactive
same,Potency,[3],inactive
same,Potency,[8],inactive
same,Potency,[4],inactive
same,Potency,[5],inactive
same,Potency,[6],inactive
same,Potency,[7],inactive
Cc1cc(C2(c3cc(C)c(O)cc3C)OS(=O)(=O)c3ccccc32)c(C)cc1O,Potency,[1],inactive
same,Potency,[2],54.5 µM (active) and 27.3 µM (active)
same,Potency,[3],inactive
same,Potency,[4],inactive
same,Potency,[5],43.3 µM (active) and inactive
same,Potency,[6],inactive
same,Potency,[7],inactive
Cc1ccc(-c2cc(C(F)(F)F)nn2-c2ccc(S(N)(=O)=O)cc2)cc1,Potency,[1],21.6 µM (active) and 13.7 µM (active) and inactive
same,Potency,[2],inactive
same,Potency,[3],60.9 µM (active) and 34.4 µM (active) and inactive
same,Potency,[8],inactive
same,Potency,[4],61.1 µM (active) and inactive
same,Potency,[5],inactive
same,Potency,[6],inactive
same,Potency,[7],inactive
CC(C)(C)c1ccc(O)c(C(C)(C)C)c1,outcome,[9],inactive
same,Potency,[10],inactive
same,Potency,[2],inactive
same,Potency,[3],48.4 µM (active) and 54.5 µM (active)
same,Potency,[4],60.9 µM (active)
same,Potency,[5],inactive
same,Potency,[6],inactive
same,Potency,[7],inactive
O=C(O)c1cn(-c2ccc(F)cc2)c2cc(N3CCNCC3)c(F)cc2c1=O,Potency,[1],inactive
same,Potency,[2],inactive
same,Potency,[3],inactive
same,Potency,[4],inactive
same,Potency,[6],inactive
same,Potency,[7],inactive
O=S(=O)(O)c1ccc2nc(-c3ccccc3)[nH]c2c1,Potency,[1],inactive
same,Potency,[2],inactive
same,Potency,[3],23.2 µM (active)
same,Potency,[4],32.7 µM (active)
same,Potency,[6],inactive
same,Potency,[7],inactive
O=C1CC2(CCCC2)CC(=O)N1CCCCN1CCN(c2ncccn2)CC1,Potency,[1],19.3 µM (active) and inactive
same,Potency,[2],inactive
same,Potency,[3],4.86 µM (active)
same,Potency,[4],inactive
same,Potency,[7],inactive
COc1ccc(CCN(C)CCCC(C#N)(c2ccc(OC)c(OC)c2)C(C)C)cc1OC (configuration not stated),Potency,[3],inactive
same,Potency,[4],inactive
same,Potency,[7],43.2 µM (active)
CC[C@@H](N)CO,Potency,[2],inactive
same,Potency,[3],inactive
same,Potency,[4],inactive
same,Potency,[5],inactive
same,Potency,[6],inactive
same,Potency,[7],inactive
Cc1cc(Cc2cc(C)cc(C(C)(C)C)c2O)c(O)c(C(C)(C)C)c1,Potency,[2],61.4 µM (active) and 68.6 µM (active)
same,Potency,[3],13.8 µM (active) and 21.7 µM (active)
same,Potency,[4],17.3 µM (active) and 21.7 µM (active)
same,Potency,[5],inactive
same,Potency,[6],inactive
same,Potency,[7],inactive
CC(C)C(=O)c1c(C(C)C)nn2ccccc12,Potency,[2],inactive
same,Potency,[3],inactive
same,Potency,[4],inactive

# Reference: PubChem BioAssay (Tox21)
